Experimental data taken from PubChem BioAssay (NCI).
Values joined by “and” are separate entries in the source; they are usually repeats but may differ in a detail not shown here. Equal entries are not always repeated. This is part of a sample that, as a whole, favours compounds with a hit. Of some 83,000 tested, about 20% had one in any assay.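 Results are percent growth after 48 hours of single-concentration exposure. 100 means growth as in untreated cells, lower positive values show inhibition; negative values down to -100 show cell death.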 Active and inactive are the calls of the source. The calls were made as follows: active = growth percent below 10; inactive = the rest.

Columns and labels:
Test in all cases: NCI-60 one-dose screen, 48 h (100 = growth as untreated, 0 = no growth, -100 = all killed)
Conditions in all cases: 10 µM unless noted
SR leukemia = system: SR leukemia
RPMI-8226 leukemia = system: RPMI-8226 leukemia
OVCAR-8 ovarian = system: OVCAR-8 ovarian
OVCAR-5 ovarian = system: OVCAR-5 ovarian
OVCAR-4 ovarian = system: OVCAR-4 ovarian
SK-OV-3 ovarian = system: SK-OV-3 ovarian
IGROV1 ovarian = system: IGROV1 ovarian
OVCAR-3 ovarian = system: OVCAR-3 ovarian
HS 578T breast = system: HS 578T breast
NCI/ADR-RES ovarian = system: NCI/ADR-RES ovarian

Measured: growth

CCOc1nc(-c2ccccc2)cc2c(O)c(C(=O)N/N=C/c3ccc(N(C)C)cc3)[nH]c(=O)c12
inactive: SR leukemia 101% | RPMI-8226 leukemia 102% | OVCAR-8 ovarian 115% | OVCAR-5 ovarian 115% | OVCAR-4 ovarian 148% | SK-OV-3 ovarian 197% | IGROV1 ovarian 15.7% | OVCAR-3 ovarian 111% | HS 578T breast 94.1% | NCI/ADR-RES ovarian 105%

COC(=O)c1[nH]nc(OC)c1C1(C(C#N)c2nc3ccccc3s2)CCCc2ccccc21 (stereo not given)
inactive: SR leukemia 99.8% | RPMI-8226 leukemia 94.7% | OVCAR-8 ovarian 100% | OVCAR-5 ovarian 80.3% | OVCAR-4 ovarian 103% | SK-OV-3 ovarian 87% | IGROV1 ovarian 79% | OVCAR-3 ovarian 98.6% | HS 578T breast 99.2% | NCI/ADR-RES ovarian 101%

Cc1ccc(-c2nc3nc(-c4ccc(Cl)cc4)nc(N4CCCNCC4)c3o2)cc1
active: SR leukemia -44.9% | RPMI-8226 leukemia -48.7% | OVCAR-8 ovarian -58.7% | OVCAR-5 ovarian -98.5% | OVCAR-4 ovarian -83.5% | IGROV1 ovarian -83.8% | OVCAR-3 ovarian -95.5% | HS 578T breast -50.8% | NCI/ADR-RES ovarian -66.9%
inactive: SK-OV-3 ovarian 117%

C=CCOc1ccc(/C=C2\SC(=S)N(CCc3ccc(O)cc3)C2=O)cc1
inactive: SR leukemia 38.6% | RPMI-8226 leukemia 76.8% | OVCAR-8 ovarian 97.5% | OVCAR-5 ovarian 110% | OVCAR-4 ovarian 86.5% | SK-OV-3 ovarian 115% | IGROV1 ovarian 59.4% | OVCAR-3 ovarian 100% | HS 578T breast 95% | NCI/ADR-RES ovarian 98.9%

COc1ccc(/C(C)=C(\c2ccc(OCCN3CCOCC3)cc2)c2ccc(OC(=O)C3CCCCC3)cc2)cc1
inactive: SR leukemia 112% | RPMI-8226 leukemia 97.9% | OVCAR-8 ovarian 105% | OVCAR-5 ovarian 98.4% | OVCAR-4 ovarian 111% | SK-OV-3 ovarian 101% | IGROV1 ovarian 102% | OVCAR-3 ovarian 97.5% | HS 578T breast 110% | NCI/ADR-RES ovarian 102%

Cc1cccc(-c2nnc(SCC(=O)Nc3ncc(Cc4ccccc4)s3)n2N2C(=O)CSC2=S)c1
inactive: SR leukemia 44.8% | RPMI-8226 leukemia 77.2% | OVCAR-8 ovarian 24.7% | OVCAR-5 ovarian 72.7% | SK-OV-3 ovarian 87.2% | IGROV1 ovarian 50.5% | OVCAR-3 ovarian 50.8% | NCI/ADR-RES ovarian 80.2%
active: OVCAR-4 ovarian -14.9% | HS 578T breast 1.22%

Clc1ccc(Nc2nc(Nc3ccc(Cl)cc3)nc(Nc3ccc(-c4cc(-c5cccc(Cl)c5)on4)cc3)n2)cc1
inactive: RPMI-8226 leukemia 87% | OVCAR-8 ovarian 85.5% | OVCAR-5 ovarian 71.4% | OVCAR-4 ovarian 101% | SK-OV-3 ovarian 103% | IGROV1 ovarian 104% | OVCAR-3 ovarian 90.1% | HS 578T breast 105% | NCI/ADR-RES ovarian 84.1%
active: SR leukemia -9.82%

Clc1ccc(/C=N\N2CCCCCC2)cc1
inactive: SR leukemia 93.8% and 79.5% | RPMI-8226 leukemia 107% | OVCAR-8 ovarian 116% and 98.7% | OVCAR-5 ovarian 87.8% and 95% | OVCAR-4 ovarian 91.9% | SK-OV-3 ovarian 110% and 109% | IGROV1 ovarian 103% | OVCAR-3 ovarian 101% and 116% | HS 578T breast 109% and 139% | NCI/ADR-RES ovarian 104%

O=C(NCc1ccc(Cn2c(=O)sn(-c3ccc(Cl)cc3)c2=O)cc1)OCc1ccc2c(Cl)cc(Cl)c(O)c2n1
active: NCI/ADR-RES ovarian 6.82%
inactive: SR leukemia 51.9% | RPMI-8226 leukemia 46.8% | OVCAR-8 ovarian 38.1% | OVCAR-5 ovarian 74.9% | OVCAR-4 ovarian 67.3% | SK-OV-3 ovarian 76% | IGROV1 ovarian 49.2% | OVCAR-3 ovarian 63.7% | HS 578T breast 69.7%

Cc1ccc(S(=O)(=O)OC[C@@]2(C)CC[C@]3(C)CC[C@]4(C)C(=CC[C@@H]5[C@@]6(C)CCCNC(C)(C)[C@@H]6CC[C@]54C)[C@@H]3C2)cc1
inactive: SK-OV-3 ovarian 75.2%
active: SR leukemia -39.3% | RPMI-8226 leukemia -57.8% | OVCAR-8 ovarian -50.2% | OVCAR-5 ovarian -84% | OVCAR-4 ovarian -78.5% | IGROV1 ovarian -84.9% | OVCAR-3 ovarian -95.8% | HS 578T breast -20% | NCI/ADR-RES ovarian -65.8%

Clc1ccc2c(NCCN3CCN(c4ccnc(N5CCCC5)n4)CC3)ccnc2c1
active: SR leukemia -12.2% | RPMI-8226 leukemia -10.6%
inactive: OVCAR-8 ovarian 36.8% | OVCAR-5 ovarian 68.8% | OVCAR-4 ovarian 57.8% | SK-OV-3 ovarian 90% | IGROV1 ovarian 47.8% | OVCAR-3 ovarian 40.8% | HS 578T breast 76.4% | NCI/ADR-RES ovarian 49%

COc1ccc(-c2cc(=O)c3c(O)cc(O)cc3o2)cc1
inactive: SR leukemia 59.9% and 69.1% | RPMI-8226 leukemia 87.6% and 87.3% | OVCAR-8 ovarian 103% and 90.2% | OVCAR-5 ovarian 112% and 130% | OVCAR-4 ovarian 118% and 102% | SK-OV-3 ovarian 112% and 135% | IGROV1 ovarian 125% and 113% | OVCAR-3 ovarian 112% and 81% | HS 578T breast 120% and 97% | NCI/ADR-RES ovarian 99.6% and 99.1%

COc1ccc2c(c1)CCNC21C(=O)Nc2c(Br)cc(Br)cc21 (stereo not given)
inactive: SR leukemia 96.4% | RPMI-8226 leukemia 106% | OVCAR-8 ovarian 101% | OVCAR-5 ovarian 91.3% | OVCAR-4 ovarian 95.2% | SK-OV-3 ovarian 84.2% | IGROV1 ovarian 82.4% | OVCAR-3 ovarian 101% | HS 578T breast 94.8% | NCI/ADR-RES ovarian 104%

[Cu+].[NH-][C@H]1C[N-]C(=O)[C@H]([C@H]2CCN=C(N)N2)[N-]C(=O)/C(=C\NC(N)=O)[N-]C(=O)[C@H](CNC(=O)C[C@@H](N)CCCN)[N-]C(=O)[C@H](CO)[N-]C1=O
inactive: SR leukemia 96.1% | RPMI-8226 leukemia 103% | OVCAR-8 ovarian 106% | OVCAR-5 ovarian 113% | OVCAR-4 ovarian 99.9% | SK-OV-3 ovarian 71.3% | IGROV1 ovarian 109% | OVCAR-3 ovarian 104% | HS 578T breast 97% | NCI/ADR-RES ovarian 103%

COc1ccc(C2=C(CN)C(O)NC(=NCC(=O)c3ccc4ccccc4c3)N2)cc1 (stereo not given)
inactive: SR leukemia 99.4% | RPMI-8226 leukemia 119% | OVCAR-8 ovarian 98.8% | OVCAR-5 ovarian 99.8% | OVCAR-4 ovarian 107% | SK-OV-3 ovarian 89.4% | IGROV1 ovarian 102% | OVCAR-3 ovarian 99.9% | HS 578T breast 116% | NCI/ADR-RES ovarian 103%

COc1ccc(-c2ccccc2)cc1-c1c(Nc2cc(Cl)cc(Cl)c2O)c(=O)c1=O
inactive: SR leukemia 23.2% | RPMI-8226 leukemia 25.4% | OVCAR-8 ovarian 12.3% | OVCAR-5 ovarian 28.7% | OVCAR-4 ovarian 16.8% | IGROV1 ovarian 31%
active: SK-OV-3 ovarian -10.8% | OVCAR-3 ovarian 5.32% | HS 578T breast 3.42% | NCI/ADR-RES ovarian 1.38%

COc1ccc(/C(C)=C(\c2ccc(OCCN3CCCCCC3)cc2)c2ccc(OC(=O)C3CCCCC3)cc2)cc1
active: SR leukemia -20.1% | RPMI-8226 leukemia -55.1% | OVCAR-8 ovarian -47.3% | OVCAR-5 ovarian -24.7% | OVCAR-4 ovarian -28.4% | SK-OV-3 ovarian -70.9% | IGROV1 ovarian -49% | OVCAR-3 ovarian -86.9% | HS 578T breast -38.3% | NCI/ADR-RES ovarian -65.2%

Cc1nc2sc(C(=O)Nc3cccc(Cl)c3C)c(N)c2cc1C(O)c1ccccc1 (stereo not given)
inactive: OVCAR-8 ovarian 11.8% | OVCAR-5 ovarian 37.5% | OVCAR-4 ovarian 55.6% | SK-OV-3 ovarian 32.9% | IGROV1 ovarian 21.8% | HS 578T breast 23.4%
active: SR leukemia 7.23% | RPMI-8226 leukemia 8.08% | OVCAR-3 ovarian 4.1% | NCI/ADR-RES ovarian 3.99%

O=C(O)c1ccccc1Cc1ccc(F)c2ccccc12
inactive: SR leukemia 107% and 100% | RPMI-8226 leukemia 110% and 96.2% | OVCAR-8 ovarian 101% and 102% | OVCAR-5 ovarian 112% and 96.7% | OVCAR-4 ovarian 110% and 96.6% | SK-OV-3 ovarian 102% and 122% | IGROV1 ovarian 113% and 119% | OVCAR-3 ovarian 98.6% and 108% | HS 578T breast 95% and 103% | NCI/ADR-RES ovarian 114% and 110%

O=C1C(N2CCOCC2)=C(I)C(=O)c2ncccc21
inactive: SR leukemia 19.2% | RPMI-8226 leukemia 91.2% | OVCAR-8 ovarian 69.5% | OVCAR-5 ovarian 97.8% | OVCAR-4 ovarian 59% | SK-OV-3 ovarian 79.3% | IGROV1 ovarian 54.5% | OVCAR-3 ovarian 69.8% | HS 578T breast 65.1% | NCI/ADR-RES ovarian 75.4%

COc1nc2ccc(C)cc2cc1/C=[N+](\[O-])c1ccccc1
inactive: SR leukemia 39.9% | RPMI-8226 leukemia 69.1% | OVCAR-8 ovarian 95.3% | OVCAR-5 ovarian 92.6% | OVCAR-4 ovarian 83.7% | SK-OV-3 ovarian 79.9% | IGROV1 ovarian 75.2% | OVCAR-3 ovarian 96.6% | HS 578T breast 91% | NCI/ADR-RES ovarian 81.1%

C[C@@H]1O[C@@H](O[C@H]2[C@@H](OC(=O)[C@]34CCC(C)(C)C[C@H]3C3=CC[C@@H]5[C@@]6(C)C[C@H](O)[C@H](O[C@@H]7O[C@H](CO)[C@@H](O)[C@H](O)[C@H]7O)[C@@](C)(CO)[C@@H]6CC[C@@]5(C)[C@]3(C)C[C@H]4O)OC[C@@H](O)[C@@H]2O)[C@H](O)[C@H](O[C@@H]2OC[C@@H](O)[C@H](O[C@@H]3OC[C@](O)(CO)[C@H]3O[C@@H]3OC[C@@H](O)[C@H](O)[C@H]3O)[C@H]2O)[C@H]1O[C@@H]1OC[C@](O)(CO)[C@H]1O
inactive: SR leukemia 67.5% | RPMI-8226 leukemia 64% | OVCAR-8 ovarian 98.8% | OVCAR-5 ovarian 78.1% | OVCAR-4 ovarian 42.5% | SK-OV-3 ovarian 93.9% | IGROV1 ovarian 86.4% | OVCAR-3 ovarian 89.6% | HS 578T breast 97.9% | NCI/ADR-RES ovarian 80.5%

CCCn1nc(C(=O)N2CCCCC2)c2c1CCC(N1CCC(c3ccncc3)CC1)C2 (stereo not given)
inactive: SR leukemia 123% | RPMI-8226 leukemia 105% | OVCAR-8 ovarian 98.3% | OVCAR-5 ovarian 107% | OVCAR-4 ovarian 103% | SK-OV-3 ovarian 109% | IGROV1 ovarian 113% | OVCAR-3 ovarian 106% | HS 578T breast 103% | NCI/ADR-RES ovarian 101%
